The nature of experiment [1]: A CellTox Green Cytotoxicity Assay to monitor cytotoxicity in HEK293 cells - 40 hour (AID 1224871). Note: nearly all actives have a fitted effect of over 45% in size. Note: potency is the fitted concentration of half-maximal effect. The essentials:
(§1)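 Nonlytic real-time cytotoxicity: HEK293 + CellTox Green reagent plated, 5 h preincubation, pintool compound addition (23 nL in DMSO), 37 C for 40 h, fluorescence measured at successive time points.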

The nature of experiment [2]: A CellTox Green Cytotoxicity Assay to monitor cytotoxicity in HEK293 cells - 24 hour (AID 1224875). For activity change: series mostly up to about 77 µM. Note: nearly all actives have a fitted effect of over 45% in size. Note: potency is the fitted concentration of half-maximal effect. The essentials:
as §1

Experiment [3] is described as follows: A CellTox Green Cytotoxicity Assay to monitor cytotoxicity in HepG2 cells - 16 hour (AID 1224876). Note: nearly all actives have a fitted effect of over 45% in size. Note: potency is the fitted concentration of half-maximal effect. The procedure, abridged:
(§2)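 Read-out is fluorescence of a cyanine dye excluded from live cells that stains DNA of dead HepG2 cells, with signal proportional to cytotoxicity. Plates were read at 0, 8, 16, 24, 32 and 40 h after compound addition.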

The nature of experiment [4]: qHTS RealTime-Glo MT Cell Viability Assay in HepG2 cells - 32 hour (AID 1224877). Note: nearly all actives have a fitted effect of over 55% in size. Note: potency is the fitted concentration of half-maximal effect. The essentials: (§3)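 Compound treatment began 5 h after plating HepG2 cells (600/well) with NanoLuc luciferase and prosubstrate. Plates stayed at 37 C for 40 h; luminescence was captured at six time points, 0 h through 40 h.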
The nature of experiment [5]: A CellTox Green Cytotoxicity Assay to monitor cytotoxicity in HepG2 cells - 24 hour (AID 1224878). Note: nearly all actives have a fitted effect of over 45% in size. Note: potency is the fitted concentration of half-maximal effect. The essentials:
as §2

Experiment [6] in a line: A CellTox Green Cytotoxicity Assay to monitor cytotoxicity in HepG2 cells - 40 hour (AID 1224879). Note: nearly all actives have a fitted effect of over 40% in size. Note: potency is the fitted concentration of half-maximal effect. The essentials: as §2
Experiment [7] can be described thus: qHTS RealTime-Glo MT Cell Viability Assay in HEK293 cells - 0 hour (AID 1224880). The essentials:
(§4)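 Cells were seeded together with NanoLuc luciferase and a prosubstrate that viable cells reduce to a luciferase substrate. After a 5 h incubation at 37 C/5% CO2, compounds were added and luminescence was measured repeatedly during 40 h of treatment.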

Experiment [8] can be described thus: A CellTox Green Cytotoxicity Assay to monitor cytotoxicity in HEK293 cells - 32 hour (AID 1224881). Note: nearly all actives have a fitted effect of over 40% in size. Note: potency is the fitted concentration of half-maximal effect. The essentials: as §1
The nature of experiment [9]: A CellTox Green Cytotoxicity Assay to monitor cytotoxicity in HepG2 cells - 0 hour (AID 1224882). Note: nearly all actives have a fitted effect of over 35% in size. The essentials: as §2
Experiment [10] in a line: A CellTox Green Cytotoxicity Assay to monitor cytotoxicity in HepG2 cells - 32 hour (AID 1224883). Note: nearly all actives have a fitted effect of over 50% in size. Note: potency is the fitted concentration of half-maximal effect. The procedure, abridged:
as §2

Experiment [11] can be described thus: A CellTox Green Cytotoxicity Assay to monitor cytotoxicity in HEK293 cells - 8 hour (AID 1224884). Note: nearly all actives have a fitted effect of over 35% in size. Note: potency is the fitted concentration of half-maximal effect. The essentials: as §1
The nature of experiment [12]: qHTS RealTime-Glo MT Cell Viability Assay in HepG2 cells - 16 hour (AID 1224885). Note: nearly all actives have a fitted effect of over 50% in size. Note: potency is the fitted concentration of half-maximal effect. The essentials:
as §3
For orientation: qHTS replaces the single test concentration by a dilution series.

Experiment [13] can be described thus: qHTS RealTime-Glo MT Cell Viability Assay in HEK293 cells - 8 hour (AID 1224887). Note: top concentration of the series differs between compounds; nearly all actives have a fitted effect of over 50% in size. The essentials:
as §4

A short description of experiment [14]: A CellTox Green Cytotoxicity Assay to monitor cytotoxicity in HEK293 cells - 16 hour (AID 1224888). Note: nearly all actives have a fitted effect of over 35% in size. Note: potency is the fitted concentration of half-maximal effect. The procedure, abridged:
as §1

Experiment [15] can be described thus: qHTS RealTime-Glo MT Cell Viability Assay in HepG2 cells - 0 hour (AID 1224889). Note: nearly all actives have a fitted effect of over 50% in size. The essentials: as §3
A short description of experiment [16]: A CellTox Green Cytotoxicity Assay to monitor cytotoxicity in HepG2 cells - 8 hour (AID 1224890). Note: nearly all actives have a fitted effect of over 45% in size. Note: potency is the fitted concentration of half-maximal effect. The essentials:
as §2

The nature of experiment [17]: qHTS RealTime-Glo MT Cell Viability Assay in HepG2 cells - 8 hour (AID 1224873). Note: nearly all actives have a fitted effect of over 55% in size. The procedure, abridged:
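HepG2 cells (600/well) mixed with RealTime-Glo MT reagent, settled 5 h at 37 C/5% CO2 before compound addition. Nonlytic NanoLuc luminescence from viable-cell prosubstrate reduction read repeatedly during 40 h treatment at 37 C.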

Experiment [18] in a line: qHTS RealTime-Glo MT Cell Viability Assay in HEK293 cells - 24 hour (AID 1224886). For activity change, negative = cytotoxicity: top concentration of the series differs between compounds. Note: nearly all actives have a fitted effect of over 50% in size. Note: potency is the fitted concentration of half-maximal effect. The essentials: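 Quantitative high-throughput screen of the Tox21 10K library in HEK293: cells and RealTime-Glo reagents plated together, compound added at 5 h, luminescence monitored through 40 h at 37 C.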
A short description of experiment [19]: qHTS RealTime-Glo MT Cell Viability Assay in HEK293 cells - 40 hour (AID 1224874). Note: nearly all actives have a fitted effect of over 50% in size. Note: potency is the fitted concentration of half-maximal effect. The conditions noted are these: RealTime-Glo luminescence; max response: hits give low values. The essentials: as §4

Unmarked numbers belong to inactive results. Results filed as inconclusive are left out. The source made the active and inactive calls. Calls come from the whole dose curve; as a rule, active = well fitted curve in the direction sought with a large enough effect in the repeat runs; inconclusive = weak or mixed curves; inactive = no such curve, though single readings can be large; an effect the other way counts as inactive or inconclusive.

Results on 14 molecules are retold here after PubChem BioAssay (Tox21).
% is set by controls: 0 for no effect and ±100 for the full control effect.

In the case of `CC(C)(O)c1ccc(CNC(=O)c2cccnc2Oc2ccc(F)cc2)cc1`, the Potency result in experiment [1], in experiment [2], in experiment [3], in [4], in experiment [5] and in experiment [6] was “inactive” in each case. Further, the Potency entry in experiment [7], in [8], in experiment [9], in experiment [10], in experiment [11] and in [12] was “inactive” each time. Further, the Potency result in [13], in [14], in experiment [15] and in experiment [16] was “inactive” in each case.
Take `CN(C)CCN(Cc1ccccc1)c1ccccn1`: the Potency entry in experiment [1], in experiment [17], in [2], in [3], in experiment [4] and in experiment [5] was “inactive” throughout. Moreover, the Potency entry in experiment [6], in [7], in experiment [8], in [10], in [11] and in experiment [12] was “inactive” throughout. The Potency entry in [18], in experiment [14], in experiment [15] and in experiment [16] was “inactive” each time.
`Brc1c2ccccc2c(Br)c2ccccc12`: the cytotoxicity increase in experiment [1] is -0.912% [at 6.97 µM]; in experiment [3] it was 2.77% [at 6.97 µM]; in experiment [6] it was -0.88% [at 6.97 µM]; in experiment [8], -2.57% [at 6.97 µM]; in experiment [10], 2.42% [at 6.97 µM]; in [16], 2.74% [at 6.97 µM]. Besides, the viability change, negative = cytotoxic in experiment [17] is 0.903% [at 6.97 µM]. The activity change in experiment [2] was -0.621% [at 6.97 µM, hits give high values]; in experiment [14], -0.0109% [at 6.97 µM, hits give high values]. Moreover, the activity change, negative = cytotoxic is 0.723% [at 6.97 µM] in [4] and -0.25% [at 6.97 µM] in experiment [12]. In addition, the cytotoxicity is 2.45% [at 6.97 µM] in [5] and 5.32% [at 6.97 µM] in experiment [9]. Further, the activity change, negative = cytotoxicity was 0.766% [at 6.97 µM] in experiment [7], 1.98% [at 6.97 µM] in [18], -3.92% [at 6.97 µM] in experiment [13] and 2.26% [at 6.97 µM] in experiment [15].
On to `CCC(CC)Nc1ccc(C)c(C)c1`, for which the Potency result in experiment [1], in [17], in experiment [2], in experiment [3], in [4] and in experiment [6] was “inactive” throughout. In addition, the Potency result in [7], in [8], in experiment [9], in experiment [10], in experiment [11] and in experiment [12] was “inactive” throughout. The Potency entry in experiment [18], in experiment [13], in experiment [14], in experiment [15] and in [16] was “inactive” in each case. In [19], the max response is 12.5%.
Regarding `CCc1c(C(=O)NN2CCCCC2)nn(-c2ccc(Cl)cc2Cl)c1-c1ccc(Br)cc1`, the Potency entry in [1], in experiment [2], in experiment [3], in experiment [5], in [6] and in experiment [7] was “inactive” each time. For the same molecule, the Potency entry in experiment [8], in experiment [9], in experiment [11], in experiment [18], in experiment [14] and in experiment [15] was “inactive” each time. Moreover, the Potency entry in experiment [16] was “inactive”.
`CC(C)(C)OCC1CO1` (centres undefined): the Potency result in experiment [1], in experiment [2], in experiment [3], in experiment [4], in experiment [5] and in [6] was “inactive” throughout. Further, the Potency result in experiment [7], in experiment [8], in experiment [9], in experiment [10], in experiment [11] and in experiment [12] was “inactive” in each case. Besides, the Potency entry in [18], in experiment [13], in experiment [14], in [15] and in experiment [16] was “inactive” throughout. The max response in experiment [19] was -2.11%.
Consider `COc1ccc(S(=O)(=O)N2C(=O)[C@@](c3ccccc3OC)(N3C[C@H](O)C[C@H]3C(=O)N(C)C)c3cc(Cl)ccc32)c(OC)c1`, for which the Potency result in [1], in experiment [2], in experiment [3], in experiment [5], in experiment [6] and in [8] was “inactive” each time. The Potency result in [10], in experiment [11], in experiment [14], in [15] and in experiment [16] was “inactive” in each case. Moreover, the Potency in experiment [19] and in experiment [18] was 49 µM (active) throughout.
For the molecule `N=c1ccn2c(n1)O[C@H]1[C@H](O)[C@@H](CO)O[C@H]12`, the Potency entry in experiment [1], in experiment [17], in experiment [2], in experiment [4], in experiment [7] and in experiment [8] was “inactive” throughout. Further, the Potency entry in experiment [11], in experiment [12], in [18], in [13], in experiment [14] and in [15] was “inactive” throughout. Also, the Potency entry in experiment [16] was “inactive”. The max response in [19] was 22.1%. The Potency in [6] is 54.9 µM (active).
Consider `Cc1ccc(N=Nc2c(O)c(C(=O)O)cc3ccccc23)c(S(=O)(=O)O)c1`, for which the Potency entry in experiment [1], in experiment [17], in experiment [2], in [3], in [4] and in [5] was “inactive” in each case. The Potency entry in experiment [6], in experiment [7], in experiment [8], in experiment [9], in [10] and in experiment [11] was “inactive” each time. In addition, the Potency result in experiment [12], in [18], in experiment [13], in [14] and in experiment [15] was “inactive” in each case.
In the case of `CCCCNc1ccc(C(=O)OCCOCCOCCOCCOCCOCCOCCOCCOCCOC)cc1`, the Potency entry in [1], in [17], in experiment [2], in experiment [3], in experiment [4] and in experiment [5] was “inactive” throughout. Also, the Potency result in experiment [6], in experiment [7], in [8], in experiment [9], in experiment [10] and in [11] was “inactive” throughout. Further, the Potency entry in [12], in experiment [14], in experiment [15] and in [16] was “inactive” in each case.
In the case of `S=C([S-])NCCNC(=S)[S-].[Mn+2]`, the Potency entry in experiment [1], in [17], in [2], in experiment [3], in [4] and in experiment [5] was “inactive” throughout. The Potency entry in [6], in experiment [8], in [9], in experiment [10], in [11] and in experiment [12] was “inactive” each time. Moreover, the Potency result in experiment [13], in experiment [14], in experiment [15] and in [16] was “inactive” throughout.
For the molecule `COc1cccc(N(C)C(=S)Oc2ccc3c(c2)CCCC3)n1`, the Potency result in [1], in experiment [17], in experiment [2], in experiment [3], in [4] and in [5] was “inactive” throughout. The Potency entry in experiment [6], in experiment [7], in [8], in [9], in experiment [10] and in experiment [11] was “inactive” each time. Also, the Potency result in [12], in [18], in [13], in experiment [14], in experiment [15] and in experiment [16] was “inactive” in each case.
Turning to `Cc1ccc(C(=O)Oc2ccc(C(O)CNC(C)(C)C)cc2OC(=O)c2ccc(C)cc2)cc1` (centres undefined), the Potency in experiment [1] is 23.9 µM (active); in experiment [2] it was 23.9 µM (active); in [3], 21.3 µM (active); in [4], 23.9 µM (active); in [5], 21.3 µM (active); in experiment [6], 19 µM (active). Further, the Potency in experiment [8] is 26.8 µM (active); in experiment [10] it was 19 µM (active); in experiment [11] it was 23.9 µM (active); in experiment [12] it was 21.3 µM (active); in [14] it was 26.8 µM (active); in experiment [16] it was 23.9 µM (active). Further, the Potency entry in experiment [7], in experiment [9] and in experiment [15] was “inactive” throughout.
With `CC(C)Cc1ccc(C(C)C(=O)OCc2ccccn2)cc1` (centres undefined), the Potency result in experiment [1], in experiment [17], in experiment [2], in experiment [3], in experiment [4] and in experiment [5] was “inactive” throughout. The Potency entry in experiment [6], in experiment [7], in experiment [8], in experiment [9], in [10] and in [11] was “inactive” in each case. Besides, the Potency entry in [12], in [14], in experiment [15] and in experiment [16] was “inactive” in each case.
